# Reference: ChEMBL document CHEMBL4513216, “Probing the Open Global Health Chemical Diversity Library for Multistage-Active Starting Points for Next-Generation Antimalarials” (ACS Infect Dis, 2020)
# About 8,600 (12%) of roughly 69,000 compounds showed an effect of 50% or more. Many of the other results were omitted from the sample, so strong results are more common in it than they were.
# System: Plasmodium berghei
# Assay: Screen against P. berghei liver stage (PbLuc), transformed with Luciferase, at 10uM
# Assay type: functional, HepG2
# Details: tested at 10 uM
row,Compound,INHIBITION [%]
1,CN(C)CC(=O)N1CCC2(CC1)COC(COc1ccccn1)C2 (stereo not drawn),35.3
2,Cc1ccc(C)c(NC(=O)Cn2cc(I)cn2)c1,49.1
3,CCNc1ccnc(N2Cc3cnn(Cc4ccc(F)cc4)c3C2)n1,78.4
4,CCN(Cc1cc(Cl)ccc1OC)Cc1nccn1C,15.3
5,CCOC(=O)N1CCC(n2cc3[nH]cccc-3c2=O)CC1,9.63
6,Cc1c(C(=O)NCc2ccnc(OCC(F)(F)F)c2)cnn1C,-6.11
7,Cc1nccn1-c1nccnc1C1CCCN(C2CCCC2)C1 (stereo not drawn),59.45
8,COc1cccc(-c2noc(C3CCN(Cc4ccccc4F)C3)n2)c1 (stereo not drawn),84.2
9,CC(C)(C)NC(=O)CNc1ncccn1,-1.85
10,Fc1cnc(N2CCn3cc(CNc4ccccn4)nc3C2)nc1,47.2
11,CCCN1C(=O)[C@@H]2CC[C@H]1CN(S(=O)(=O)c1cccc(Cl)c1)C2,-26.8
12,CC(C)c1noc(C(C)N2CCN(Cc3cccs3)CC2)n1 (stereo not drawn),15.5
13,Cc1cccc(CN2CC[C@H]3O[C@H](C(=O)Nc4cnccn4)CC[C@H]32)n1,34.3
14,COc1cccc(N2C(=O)CC3(CCNCC3)C2=O)c1,22.3
15,Cc1nnc(N2CCCC3(CN(Cc4ccc(C)s4)CCO3)C2)o1 (stereo not drawn),1.81
16,CCN(CC(=O)NC(C)(C)C)Cc1cccc2c1OCCO2,23.3
17,Cc1noc(C)c1CN1CCN(Cc2ccncc2)c2ncccc2C1,29
18,Cn1ccc2cc(C(=O)Nc3nc[nH]n3)ccc21,11.6
19,Cn1cnc2c1CCN(c1ccnc(-c3ccccc3)n1)C2,61.2
20,CC(=O)N1CCCC(c2ccccn2)C1 (stereo not drawn),15.9
21,CCn1ncnc1CN1CCOC(Cc2cccc3ccccc23)C1 (stereo not drawn),44.3
22,O=C(c1csc(I)c1)N1CCc2c(ncn2C2CC2)C1,76

row,Compound,INHIBITION [%]
1,Cc1ccc(Nc2nccc(C3CCN(C(=O)CN)C3)n2)nc1 (stereo not drawn),58.1
2,COCCN1CCC2(CCCN(C(=O)c3cncn3C)C2)CC1,49.7
3,O=C(c1cccs1)N1CCN(CC2CC2)c2ncccc2C1,-22.5
4,CN1CC2(CCN(Cc3cccnc3)CC2)c2cc(F)ccc21,-29.8
5,c1cncc(CN2CCCC(c3nnc(-c4cnccn4)o3)C2)c1 (stereo not drawn),-22.6
6,COCC(=O)N1CCC(C(=O)c2cc(C)cnc2N)CC1,58.1
7,CO[C@H]1CO[C@@]2(CCCN(C(=O)C3CC=CC3)C2)C1,22.2
8,CN1CCN(C)c2cc(NC(=O)c3cc[nH]n3)ccc2C1,43.1
9,COc1ccnc(N2CCCN(Cc3ncc(C(C)C)o3)CC2)n1,9.76
10,COCCn1c(-c2cccc(OC)c2)cnc1NC(=O)NC(C)C,18.4
11,COCCN1C(=O)[C@@H]2CC[C@H]1CN(c1nccc(C)n1)C2,-39.2
12,O=C(COC1CCCC1)NCCc1noc(-c2ccccn2)n1,-13.1
13,COc1cc(C(=O)Nc2nc(C)no2)ccc1C,63.6
14,CN1CCCN(c2cnn(Cc3ccc(C(C)(C)C)cc3)c(=O)c2)CC1,15.7
15,O=C(Cc1ccsc1)N1CCOC(c2nc(-c3ncccn3)no2)C1 (stereo not drawn),21.9
16,CCN(C(=O)CN1CCCN(c2nc(C)ns2)CC1)C1CC1,68.5
17,CS(=O)(=O)NCCN1CCSCC1c1ccc(Cl)cc1 (stereo not drawn),-3.39
18,Cn1cc(CN(C(=O)c2ccc(O)c(Cl)c2)C2CC2)cn1,21.3
19,OC1(c2ccccc2F)CCN(Cc2ccccc2N2CCCC2)CC1,46.2
20,COc1ccc(CNCC(C)Oc2ccccn2)cc1 (stereo not drawn),-30.8
21,COc1ccc(F)c(CNC2CCCc3nc(N(C)C)ncc32)c1 (stereo not drawn),37.6
22,COCCN1CCCN(C(=O)c2oc(C)nc2C)CC1,33.4

row,Compound,INHIBITION [%]
1,COc1ccc(-c2ccnc3nc(N4CCCC4)[nH]c(=O)c23)cc1OC,40
2,O=C(c1c[nH]c(=O)cn1)N1C[C@H]2CC[C@@H](C1)N(Cc1ccccc1)C2,17.2
3,O=C(NCC[S+]([O-])Cc1ccccc1)c1ccc2[nH]c(=O)[nH]c2c1 (stereo not drawn),35.2
4,CC1CN(Cc2ccc(-n3cccn3)cc2)CCO1 (stereo not drawn),-15.5
5,c1ccc(CN2CCCC(c3nccnc3-n3ccnc3)C2)cc1 (stereo not drawn),33.5
6,CC(C)N(C)Cc1nnc2n1CCCN(c1ncccn1)C2,29.5
7,CC(C)c1noc(CCNC(=O)NCC2COc3ccccc3O2)n1 (stereo not drawn),7.24
8,CC1(C)OC(=O)N(CCCOc2ccc(F)cc2)C1=O,10.7
9,CSc1ccc(C(O)CNS(=O)(=O)C2CC2)cc1 (stereo not drawn),44.9
10,COc1cccc(CN2CCC(CO)(Cc3ccc(Cl)cc3)CC2)c1O,85.4
11,Cn1cc(-c2cnc(N3CCCC3)nc2)cc1C(=O)O,-50.8
12,O=C1CCC(=O)c2oc3ccc(Br)cc3c2N1,0.207
13,Cc1cc(-c2cnc(NCc3cccnc3)nc2C(C)(C)C)on1,83.6
14,COc1cc(C)ccc1C(=O)N1C[C@@H](CN(C)CCO)[C@@H](CO)C1,-1.38
15,O=S(=O)(NCc1ccc(S(=O)(=O)N2CCCC2)s1)c1ccc(F)cc1Cl,18.3
16,COc1ccccc1Cc1cc(O)nc(NC(C)CN(C)C)n1 (stereo not drawn),9.63
17,O=C(COCCOc1ccccc1)Nc1ccnn1CC1CCOC1 (stereo not drawn),69.9
18,CN(c1ncc(S(N)(=O)=O)s1)C1CCC1,52.2
19,CC(C)(C)c1cnc(CNc2cccc(Cn3cnnc3)c2)o1,-17.6
20,CC1CN(CC(=O)NC(=O)NCc2ccccc2)CCO1 (stereo not drawn),5.53
21,COC(=O)CC1CN(Cc2ccn(-c3ccc(F)cc3)n2)CCO1 (stereo not drawn),52.2
22,CCOC1CC2(CCN(c3cnccn3)CC2)c2ccccc21 (stereo not drawn),37.9

row,Compound,INHIBITION [%]
1,Cc1cc(-c2cnc(C3CC3)nc2CN(C)C(=O)c2ccccn2)on1,-25
2,CC(NC(=O)NC1CCN(Cc2ccncc2)CC1)c1ccccc1F (stereo not drawn),68.9
3,Cc1ccc(-c2nc3cc(S(=O)(=O)N4CCCC4)ccc3n2C)o1,14.1
4,COc1ccc(C(=O)O)cc1-c1cccc2c1CCNC2,21.2
5,COC(=O)C1CCCCN1C(=O)c1cn(C/C=C/c2ccccc2)nn1 (stereo not drawn),9.79
6,COc1cccc(C(CO)NC(=O)NC(C)C)c1 (stereo not drawn),91.1
7,CC(C)CC(=O)N1CC(=O)c2sc(NC3CCCCC3)nc2C1,10
8,CCOCC1CN(Cc2cnn(C)c2)Cc2ncn(C)c21 (stereo not drawn),36.9
9,C=C(C)COc1cccc(C(=O)N2CCC3(CC2)CN(C)CCN3C)c1,46.1
10,N#Cc1ccc(N2CCC3(CCC(=O)N3CCN3CCCC3)CC2)nc1,68.4
11,Cc1nc(C)n(CC2CCCN(Cc3nnc(C4CC4)o3)C2)n1 (stereo not drawn),2.05
12,O=C(c1ccco1)N1C[C@H]2CN(Cc3cccc(F)c3)C(=O)[C@H]2C1,1.94
13,Cc1cccc(N2CC3(CCN(c4nncs4)C3)CC2=O)c1 (stereo not drawn),14.5
14,O=C(NCC1CC1)C1CCC2(CCN(C(=O)c3ccccn3)CC2)O1 (stereo not drawn),-3.44
15,Cc1cc(NC(=O)c2ccc(F)cc2Cl)n(C)n1,-23.8
16,CC(C)c1cc(C(=O)N2CCc3ccccc3C2C(=O)O)n(C)n1 (stereo not drawn),66.3
17,CN(C)C(=O)[C@H]1C[C@H]2OCC[C@H]2N(CCOc2ccc(Cl)cc2)C1,1.48
18,CC(C)Nc1nc2c(c(NC3CC3)n1)CN(C(=O)Cc1ccsc1)CC2,83.7
19,CC(=O)N1CCc2nc(N3CCCC3)nc(C)c2C1,34.6
20,Cc1cc(Nc2ccccn2)nc(C2CCCN(CCO)C2)n1 (stereo not drawn),17.4
21,Cc1nc(COC[C@]23COC[C@H]2CN(Cc2ccoc2)C3)cs1,-14
22,Cc1n[nH]c(C)c1CNC(=O)CSCc1ccccc1Cl,-26.4

row,Compound,INHIBITION [%]
1,COC(=O)[C@H]1C[C@@H](O)CCN1S(=O)(=O)c1cc(Cl)ccc1OC,-16.9
2,CNC(=O)COc1ccc(CNc2cncc(-n3cccn3)n2)cc1,23.4
3,CC(=O)N1CCC2(CC1)COC(COCc1ccccn1)C2 (stereo not drawn),14.6
4,CC(=O)Nc1nc(CN2CCn3c(nnc3C(C)C)C2)cs1,-24.3
5,CN(c1ccncn1)C1CC2(CCN(C(=O)c3cccs3)C2)C1 (stereo not drawn),42.1
6,Fc1ccc(CN2CCC3(CCCN(c4nncs4)C3)C2)cc1 (stereo not drawn),-11.6
7,C[C@@H]1CN(c2nc(O)cc(Cc3ccccc3F)n2)C[C@H](C)O1,15.5
8,O=C(C1=COCCO1)N1CC(Oc2nc3c(C(F)(F)F)cccc3s2)C1,81.1
9,CCOCCNS(=O)(=O)c1cc(C)c2nc(O)cc(C)c2c1,16.3
10,c1cncc(COC[C@@H]2CCC[C@@]23CNCCO3)c1,24
11,O=c1c2sccc2nc2n1CCN(Cc1ccccc1C(F)(F)F)CC2,92.9
12,Cc1cccc(C2CCCN2C(=O)CCS(C)(=O)=O)c1C (stereo not drawn),-8.84
13,CN1C(=O)CCc2cc(NC(=O)C3CC(=O)N(CC4CC4)C3)ccc21 (stereo not drawn),-5.57
14,Cn1cc(C(C)(O)CNc2ccc(Cl)c(C#N)n2)cn1 (stereo not drawn),-10.7
15,CC(C)c1ccccc1OCCNC(=O)N1CCC(CC(N)=O)CC1,5.76
16,COc1ccc(-c2nc(C#N)c(N(C)C)o2)cc1OC,-34.9
17,COc1cc(F)ccc1-c1cnc(N)cn1,61.5
18,COCCN1C[C@@H]2COC[C@@H](CC(=O)NCc3cccnc3)[C@@H]2C1,47.4
19,Cc1nnc(SCCNc2cc(C3CC3)ncn2)s1,4.52
20,O=C1COC2(CCN(CC3CC3)CC2)CN1c1ccccc1,36.8
